Test results: PubChem BioAssay (Tox21)
Values joined by “and” are separate entries in the source; they are usually repeats but may differ in a detail not shown here. Equal entries are not always repeated. Results filed as inconclusive are left out. Where a call stands in place of a potency, no number is given. More than one record can exist for a structure, and the calls need not agree. Active and inactive are the calls of the source. The call rests on the fitted dose curve; in most records, active means well fitted inhibition curve with a large enough effect in the repeat runs; inconclusive means weak or mixed curves, or effect the other way; inactive means no such curve, though single readings can be large or run the other way.

What follows are compounds tested against Nuclear receptor subfamily 1 group I member 3 (Homo sapiens) (UniProt Q14994) (assay: qHTS assay to identify small molecule antagonists of the constitutive androstane receptor (CAR) signaling pathway (AID 1224838;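 further: HepG2 cells stably expressing hCAR with CYP2B6 luciferase reporter stimulated by CITCO; nearly all actives have a fitted effect of over 40% in size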)). Conditions: HepG2-CYP2B6-hCAR luciferase, CITCO-stimulated, 24 h; series mostly up to 92.4 µM; activity, negative = inhibition: at the top concentration.
Sequence of Nuclear receptor subfamily 1 group I member 3 (Homo sapiens) (Q14994 whole entry, looked up): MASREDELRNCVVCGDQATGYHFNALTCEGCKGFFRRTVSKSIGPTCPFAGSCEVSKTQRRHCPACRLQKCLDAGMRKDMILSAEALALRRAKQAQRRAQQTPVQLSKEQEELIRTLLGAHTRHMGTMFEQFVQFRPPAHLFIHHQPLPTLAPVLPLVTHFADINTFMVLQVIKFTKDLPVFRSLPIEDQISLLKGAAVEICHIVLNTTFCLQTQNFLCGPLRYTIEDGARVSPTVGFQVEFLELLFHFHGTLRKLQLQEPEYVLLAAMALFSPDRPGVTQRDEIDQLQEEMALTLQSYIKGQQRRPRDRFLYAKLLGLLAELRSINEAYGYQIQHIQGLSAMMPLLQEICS
From the text: U.S. Tox21 Program National Center for Advancing Translational Sciences [NCATS] NIH Chemical Genomics Center [NCGC] U.S. Environmental Protection Agency [EPA] National Institutes of Environmental Health Sciences [NIEHS] National Toxicology Program [NTP] U.S. Food and Drug Administration [FDA] Tox21 Assay Overview: The constitutive androstane receptor (CAR) is a nuclear receptor which regulates multiple drug metabolizing enzymes (DMEs) and transporters. Activating CAR will generally increase the transcription and subsequent translation of CYP2B6 and CYP3A4. These two DMEs represent about 50% of the drug metabolizing potential in the body. When CAR is deactivated, the metabolizing potential in the body will decrease, subsequently increasing the toxicity in the body or lowering the therapeutic potential of a pro-drug. Recently, there have also been studies performed indicating CARs role in energy metabolism and cancer therapy. Therefore, inhibiting CARs activity could have a potential effect on diabetes and cancer. Identifying environmental toxins and compounds which modulate CAR, through the use of the Tox21 10K compound collection, will be an important step in determining the toxicity and potential therapeutic effects these factors will have on the human body.
Tox21 Assay Protocol Summary: A double-stable (hCAR and CYP2B6-2.2kb) transfected cell line, derived from human hepatoma (HepG2) cells, was utilized for the duration of the quantitative high-throughput screens. The HepG2-CYP2B6-hCAR cells suspended in DMEM culture medium supplemented with 10% FBS, 5 ug/mL blasticidin, 0.5 mg/mL geneticin, 100 U/mL penicillin and 100 ug/mL streptomycin were dispensed at 2500 cells/4 uL/well in 1536-well white solid bottom plates using a Multidrop Combi. After the assay plates were incubated at 37 C/5% CO2 for 4 hrs, 23 nL of compounds at 15 concentrations (from 5-48 columns) or positive control (from 1 to 4 columns) were transferred to the assay plates using a Pintool station. One uL of CITCO, was added using a Flying Reagent Dispenser to generate a final concentration of 50 nM CITCO inside each well. After a 24 hr incubation period at 37 C/5% CO2, four uL of ONE-Glo reagent was added into the assay plates using a Flying Reagent Dispenser. After a 30 min incubation period at room temperature, the luminescence intensity in the assay plates was measured using a ViewLux plate reader.
Potency means the concentration at half of the fitted maximal effect.

Row | SMILES | Potency | activity, negative = inhibition
1 | CCCCCNCCCCC | inactive | 
2 | Cc1ccc(C)c(S(=O)(=O)O)c1 | inactive | 
3 | O=C(O)Cc1c[nH]c2ccccc12 | inactive | 
4 | Cc1cc(C)cc(O)c1 | inactive | 
5 | CCCCC(=O)O |  | 14.1% (inactive)
6 | Oc1ccc(Cc2ccccc2O)cc1 | inactive | 
7 | CC(=O)OC/C=C(\C)CCC=C(C)C | inactive | 
8 | CCCCCCC(=O)O |  | -4.62% (inactive)
9 | O=c1n(CCCN2CCN(c3cccc(Cl)c3)CC2)nc2ccccn12 | inactive | 
10 | NC(=O)NC(N)=O | inactive | 
11 | CC(=O)Nc1ccc(CC(=O)O)cc1 | inactive | 
12 | CCCCCCCCC(=O)O | inactive | 
13 | CCCN(CCC)C(=O)SCC | inactive | 
14 | C=CC(=O)NCOCCCC | inactive | 
15 | CC(=O)OC(C)(C)C1CC=C(C)CC1 (stereo not given) | inactive | 
16 | CCCCCCCC(=O)O | inactive | 
17 | CCc1cccc(O)c1 | inactive | 
18 | C1CCCNCC1 |  | 3.69% (inactive)
19 | O=C1OC(=O)c2c(Cl)c(Cl)c(Cl)c(Cl)c21 |  | 12.8% (inactive)
20 | c1cnc2c(c1)ccc1cccnc12 | 219 nM (active) and inactive and 864 nM (active) | 

Row | SMILES | Potency | activity, negative = inhibition
21 | Cc1cc(C)c(O)c(C)c1 | inactive | 
22 | CC(COCC(C)OC(=O)c1ccccc1)OC(=O)c1ccccc1 (stereo not given) | inactive | 
23 | COc1ccc(N)c(OC)c1 | inactive | 
24 | CC(C)(C)NC[C@H](O)COc1nsnc1N1CCOCC1 | inactive | 
25 | CN1Cc2c(N)cccc2C(c2ccccc2)C1 (stereo not given) | inactive | 
26 | O=C1O[C@H]([C@H](O)CO)C(O)=C1O | inactive | 
27 | Cc1ccc(C(C)C)cc1 | inactive | 
28 | CC1(C)[C@@H](O[C@H]2O[C@H](C(=O)O)[C@@H](O)[C@H](O)[C@H]2O[C@@H]2O[C@H](C(=O)O)[C@@H](O)[C@H](O)[C@H]2O)CC[C@]2(C)[C@H]3C(=O)C=C4[C@@H]5C[C@@](C)(C(=O)O)CC[C@]5(C)CC[C@@]4(C)[C@]3(C)CC[C@@H]12 | inactive | 
29 | NCCNCCNCCN | inactive | 
30 | CN=C(NC#N)NCCSCc1nc[nH]c1C | inactive | 
31 | COc1c2ccoc2cc2oc(=O)ccc12 | inactive | 
32 | CC/C(C)=N/O | inactive | 
33 | OC1CCCCC1 | inactive | 
34 | O=c1c(O)c(-c2ccc(O)c(O)c2)oc2cc(O)cc(O)c12 | inactive | 
35 | OCc1ccc(Cl)cc1Cl | inactive | 
36 | O=C(NCC1CCCCN1)c1cc(OCC(F)(F)F)ccc1OCC(F)(F)F (stereo not given) | inactive | 
37 | CC(C=O)Cc1ccc(C(C)(C)C)cc1 (stereo not given) | inactive | 
38 | CC(C)=CCC/C(C)=C/C=O | inactive | 
39 | COc1c(Cl)ccc(Cl)c1C(=O)O | inactive | 
40 | COCN(COC)c1nc(N(COC)COC)nc(N(COC)COC)n1 | inactive | 
